Among all 6,200 compounds or so, about 2,900 (47%) were called active. No stated cut-off is given here; in the data, active means inhibition above about 50%; inactive means the rest. So high a share suggests a set chosen from earlier hits. The list shows a part of the results. Where a SMILES comes first, the peptide text is derived from it. [ ]: non-standard residue; d: D form. Orn = NCCC[CH](N)C(=O)O

The test is described as follows: Mycobacterium tuberculosis growth inhibition, primary screen (AID 1259343). Conditions: inhibition: at 10 µM, hits give high values; outcome: 10 uM.
As for `CC(=O)O[C@H]1CC[C@@]2(C)C(=CC[C@@H]3[C@H]2CC[C@]2(C)C(c4cccnc4)=CC[C@@H]32)C1`, the inhibition – broadly, the drop in the measured response relative to a control, in per cent – was 27.2% (inactive).

On to `COc1ccc(CNC(=O)Nc2ncc([N+](=O)[O-])s2)cc1`, for which the inhibition is 11.6% (inactive).

`O=c1[nH]c2cc(Cl)c(Br)cc2o1`: the inhibition was 81.6% (active). For the molecule `COc1ccccc1C(C)(C)C(=O)n1nc(C(F)(F)F)nc1N`, the inhibition was 7.93% (inactive).

Turning to `c1ccc(-c2nc(SCC3CCOCO3)oc2-c2ccccc2)cc1` (stereo unspecified), the inhibition was -19.9% (inactive). Take `CC(c1cccs1)N(C)C(=O)COc1ccc(F)cc1` (stereo unspecified): the inhibition is 59.8% (active).

Turning to `CC(=O)NCc1ccc(C(=O)Nc2ccc(Br)c(C)c2)cc1`, the inhibition is 93.7% (active). In the case of `CC1Cc2ccccc2N1C(=O)C1CCN(c2ccc(C#N)cn2)CC1` (stereo unspecified) it was -4.71% (inactive).

As to `COc1ccc(CSc2nnc(SCC(=O)N3CCCCCC3)s2)cc1`, the inhibition is 26.9% (inactive). Turning to `O=c1oc2c(c(O)c1-c1ccccc1)-c1ccccc1CC2`, the inhibition was 81% (active). `O=[N+]([O-])c1ccccc1NN=C1CCCCc2ccccc21`: the inhibition was 5.1% (inactive).

Take `CCc1ccc(CNC(=O)c2cc(C)sc2C)s1`: the inhibition was 54.8% (active).

On to `Cc1ccc(S(=O)(=O)NC(=O)c2ccccc2)cc1C(C)C`, for which the inhibition was 72.5% (active). In the case of `CC1(C)OC(=O)C(=C2C3C4CC5C2C2C3CC4C52)C(=O)O1` (stereo unspecified) it was 35.6% (inactive); in that of `Oc1ccc(C=Cc2ccncc2)cc1`, 37.5% (inactive); in that of `CCOC(=O)Cn1c(=NC(=O)c2cc(C)no2)sc2cc(Cl)ccc21`, -4.33% (inactive). `O=S(=O)(NC1CCCc2ccccc21)c1ccc(Br)cc1` (stereo unspecified): the inhibition is 10.2% (inactive). In the case of `Cc1cnc(NC(=O)C2=C(O)c3ccccc3S(=O)(=O)N2C)s1` it was 34.9% (inactive); in that of `O=C(Cn1nnc(-c2cccs2)n1)c1ccc(Cl)s1`, 77.8% (active).

In the case of `CCCc1ccc(C(O)c2ncc(-c3ccccc3)[nH]2)cc1` (stereo unspecified), the inhibition is 36.8% (inactive). The result for `Cc1nn(-c2ccccc2)c2[nH]cc(C(=O)Nc3ccccc3)c(=O)c12` reads 53.1% (active).

Regarding `O=C(NS(=O)(=O)c1ccc(Cl)cc1F)c1cccc2cn[nH]c12`, the inhibition is 22.9% (inactive). The result for `COc1ccc(OCc2cc(C(=O)N3CCCCCC3)no2)c(Cl)c1` reads 42% (inactive).

As for `O=C(/C=C/c1cccc([N+](=O)[O-])c1)n1cnc2ccccc21`, the inhibition is 96.9% (active). Regarding `CCCCn1nc(C)c(C(=O)NCc2ccc(Cl)s2)c1Cl`, the inhibition is -14.6% (inactive). As for `c1cc2c(cc1-c1csc(NCC3CCC3)n1)OCCCO2`, the inhibition is 3.11% (inactive). For the molecule `Cc1ccc(F)cc1NC(=O)CN(C)Cc1ccccc1F`, the inhibition was 86.7% (active). For the molecule `O=C(CN(Cc1ccccc1)C(=O)c1ccc(Cl)c(Cl)c1)Nc1cc(-c2ccccc2)nn1-c1ccc(F)cc1`, the inhibition was -13.3% (inactive). In the case of `c1csc(-c2nc(CSc3ncnc4sccc34)co2)c1`, the inhibition was 24.4% (inactive). For the molecule `CCc1ccc(CN(C)C(=O)c2cc(COc3cncc(Cl)c3)on2)cc1`, the inhibition entry is “inactive”. On to `O=c1[nH]nc(SCc2cc(Cl)ccc2Cl)c(=O)[nH]1`, for which the inhibition was 54.7% (active). For the molecule `CN(Cc1c(F)cccc1Cl)c1cncc(-n2cccn2)n1`, the inhibition is 83.7% (active). In the case of `Cc1ccc2nc(-c3cccc(N)c3C)oc2c1` it was 42.1% (inactive); in that of `CCCc1nc2sc3c(NCCN(C)C)ncnc3c2c2c1CCCC2`, -36.3% (inactive); in that of `Cc1nc(CSc2ccc(C(=O)NNC(=O)c3ccc4c(c3)OCCO4)cc2)cs1`, 95.3% (active). In the case of `Clc1cc(CNCC2COc3ccccc3O2)cc2c1OCCO2` (stereo unspecified) it was 11.4% (inactive); in that of `CCc1c(C)nc(-n2nc(C)cc2NC(=O)c2ccccc2C(F)(F)F)[nH]c1=O`, 101% (active); in that of `CC(C)(C)c1nc(COc2cccc3c2CCCC3O)no1` (stereo unspecified), 5.49% (inactive).

Consider `CCOc1ccc(Cn2c(=O)oc3ccccc32)cc1`, for which the inhibition was 68.1% (active). The result for `CCN1CC(=Cc2cc(C)n(C3CC3)c2C)C(=O)C(=Cc2cc(C)n(C3CC3)c2C)C1` reads 30.3% (inactive). As to `COc1ccc(-c2cc(CNC(=O)C3CC3)no2)cc1`, the inhibition is 30.7% (inactive). In the case of `Oc1c(I)cc2oc3c(c2c1C=NCc1ccncc1)CCCC3`, the inhibition is 8.12% (inactive). Regarding `COc1ccc(NC(=O)C(C)n2cccn2)cc1Cl` (stereo unspecified), the inhibition is 8.88% (inactive). Regarding `CC(C)c1ccc(-c2noc(CN(C)c3ccccc3)n2)cc1`, the inhibition is 63.2% (active).

Turning to `Cc1cc(O)c(S(=O)(=O)c2cc(Cl)c(Cl)cc2Cl)c(=O)[nH]1`, the inhibition is 60.9% (active). `CC(C)CCc1nc(N2CCNCC2)c2cnn(-c3cccc(Cl)c3)c2n1`: the inhibition was 41.8% (inactive). Turning to `OC(c1cc(F)cc(Cl)c1)c1ncc(-c2ccc(Cl)cc2)[nH]1` (stereo unspecified), the inhibition was 86.1% (active).

`COC(=O)NNC(=S)NC(=O)C12CC3CC(CC(C3)C1)C2`: the inhibition is 97.8% (active). For the molecule `CCc1ccc(C(=O)NCc2ccc(C#N)cc2)o1`, the inhibition was 12.2% (inactive). In the case of `CN(Cc1ccc(F)cc1F)C(=O)NCc1cccc(C(F)(F)F)c1` it was 91% (active); in that of `COc1ccc(-c2cn3c(C(=O)Nc4nccs4)csc3n2)cc1`, 10.8% (inactive). Turning to `COc1ccc(-c2c(NC(=O)c3ccco3)oc3c(C)cccc3c2=O)cc1`, the inhibition was 19.2% (inactive).

Consider `Cc1cccc2cc(C(=O)N3C[C@H]4CC=CC[C@H]4C3)oc12`, for which the inhibition was 72.4% (active).

In the case of `O=C(O)CCN(CCc1ccccc1)c1nc(-c2ccc(Cl)cc2)nc2ccccc12`, the inhibition was 24.8% (inactive). For `Cc1cc(Cl)cc2sc(N(CCCn3ccnc3)C(=O)/C=C/c3cccs3)nc12`, the inhibition was 75.5% (active). On to `CN(C)C(CNc1ccc(S(C)(=O)=O)cc1[N+](=O)[O-])c1ccco1` (stereo unspecified), for which the inhibition was -2.26% (inactive). In the case of `CC(C)CC1NC(=O)C(CCCN)NC(=O)C(C(C)C)NC(=O)C2CCCN2C(=O)C(Cc2ccccc2)NC(=O)C(CC(C)C)NC(=O)C(CCCN)NC(=O)C(C(C)C)NC(=O)C2CCCN2C(=O)C(Cc2ccccc2)NC1=O` (stereo unspecified) (cyclo(FPV[Orn]LFPV[Orn]L); configuration not given here) it was 46.4% (inactive). With `COc1ccc(C(=O)NC2CC(C)(C)Cc3occc32)cc1` (stereo unspecified), the inhibition was -1.78% (inactive). As for `CC(C)CNC(=O)CSc1n[nH]c(/C=C/c2ccc(F)cc2)n1`, the inhibition was 87% (active). In the case of `COc1ccc(Oc2cnn(-c3ccc(Cl)cc3)c(=O)c2Nc2ccc(C(=O)O)cc2)cc1` it was 28% (inactive); in that of `Cc1ccc(-c2nnn(Cc3cc(C)on3)n2)cc1`, 57.2% (active); in that of `O=S(=O)(Nc1cccc(Br)c1)c1ccc(Br)s1`, 97.3% (active). On to `Cc1cc(C(C)(C)C)cc(C)c1CCN1CN(CCO)c2nc3ccccc3n2C1`, for which the inhibition was 66.6% (active). In the case of `CS(=O)(=O)CCC(=O)Nc1cccc(-n2cccc2)c1` it was 81.7% (active); in that of `CC(C)n1c(=O)[nH]c2ccccc21`, 19.6% (inactive); in that of `Cc1ccc(C=NNC(=S)NC(C)C)o1`, 54.2% (active).

With `CN(Cc1ccsc1)Cc1cc(-c2ccccc2)no1`, the inhibition is 53.4% (active). As to `Cc1sc(NN=Cc2cccc(O)c2)nc1-c1ccccc1`, the inhibition was 94.2% (active). `CN(Cc1nc(-c2cccs2)no1)CC1Cc2ccccc2O1` (stereo unspecified): the inhibition entry is “inactive”. As for `CC(c1nc(-c2cccs2)no1)N1CCC(c2ccccc2)CC1` (stereo unspecified), the inhibition was -41.5% (inactive). In the case of `CC(=NNC(N)=S)C12CC3CC(CC(C3)C1)C2`, the inhibition was 14.6% (inactive).

In the case of `COc1ccc(-c2noc(Cn3ccc4cccnc43)n2)cc1`, the inhibition was 81.3% (active). Take `NC(=O)c1ccc(CSCc2cccc(F)c2)cc1`: the inhibition was 19.5% (inactive). Regarding `CCOc1ccc(OCCCOc2ccc([N+](=O)[O-])cc2)cc1`, the inhibition was 23% (inactive). `O=C(NS(=O)(=O)c1ccc(Cl)s1)c1sc2cc(Cl)ccc2c1Cl`: the inhibition was 77.9% (active). The result for `Cc1cc(=O)[nH]c(=S)[nH]1` reads 0.31% (inactive); that for `Cc1ccc(C(C)C)cc1OCCCn1cnc2ccccc21`, 78.4% (active).

Consider `COc1cc(OC)c(OC)cc1C=NNc1ccc(F)cc1F`, for which the inhibition is 84.3% (active). For `COc1ccc(Cl)cc1C(=O)Nc1cc(-c2cccs2)nn1-c1nc(C(C)C)cc(=O)[nH]1`, the inhibition is 101% (active).

With `CC(=O)c1ccc(C(=O)N(C)C(C)c2ccc(Cl)cc2)s1` (stereo unspecified), the inhibition was 25.1% (inactive). For `CC(C)(C)c1nnc(NC(=O)c2cc(C(F)(F)F)cc(C(F)(F)F)c2)s1`, the inhibition was 96% (active). Regarding `Cc1ccccc1OCC1CCCN(Cc2nc(Cc3ccccc3F)no2)C1` (stereo unspecified), the inhibition is 47% (inactive).

Turning to `CCCCCCCCc1nnc(N)s1`, the inhibition was 89.3% (active). As for `O=C(Oc1ccc2ccccc2c1)c1cccs1`, the inhibition is 86.7% (active). Regarding `CCOc1ccc(NC(=O)CCSc2nnc(C)s2)cc1`, the inhibition was 91.3% (active). In the case of `COc1cccc(-c2cnnc(NCCc3ccccc3F)n2)c1` it was 19.2% (inactive). The result for `CC(C)N1C(=O)C(=NN2C(=O)CSC2=S)c2ccccc21` reads -42.2% (inactive); that for `O=C(OCc1cc(-c2ccc(F)cc2F)on1)C1CC1`, 38.6% (inactive). Turning to `CCCc1cc(=O)[nH]c(-n2nc(C)cc2NC(=O)c2ccccc2[N+](=O)[O-])n1`, the inhibition was 101% (active). Take `O=C(COc1ccccc1)NN=Cc1ccc(Br)cc1`: the inhibition was 89.4% (active).

Turning to `Nc1nnc(SCc2ccc(Br)cc2F)s1`, the inhibition is 28.8% (inactive).

For `O=C(Nc1ccc(Oc2ccccc2F)cc1)C1CCN(CCCn2cccn2)CC1`, the inhibition is 86.6% (active). Consider `CN(CCNC(=O)C1(C)CC1(Cl)Cl)C1CC1` (stereo unspecified), for which the inhibition was -9.78% (inactive).

For `CCCCNC(=O)NCC12CC3CC(CC(C3)C1)C2`, the inhibition is 74.1% (active). With `CCCCN(CCCC)c1nc(OC)nc(-n2nnc(C(C)=O)c2C)n1`, the inhibition is 15% (inactive). As to `CC(C)(C)c1cc2nc(C(=O)O)cc(-c3ccccc3Cl)n2n1`, the inhibition is 58.8% (active). Regarding `Cc1ccc(S(=O)(=O)NC(C)c2ccc(Cl)cc2Cl)s1` (stereo unspecified), the inhibition was 42.2% (inactive). On to `O=S(=O)(Nc1ccc2c(c1)CCC2)c1ccc(F)cc1`, for which the inhibition was -4.64% (inactive). With `C=C(C)COc1ccc2c(=O)c(-c3ccccc3)c(C)oc2c1`, the inhibition is 51.9% (active). In the case of `O=S(=O)(Nc1ccc(F)cc1)c1cc(Br)ccc1Br` it was 33.5% (inactive); in that of `COc1ccccc1/C=C/CN1CCCC(CCC(=O)Nc2cc(Cl)ccc2OC)C1` (stereo unspecified), 14.3% (inactive).

Source of the values: PubChem BioAssay AID1259343 (VanderVen Lab, College of Veterinary Medicine, Cornell …, 2017).
